From PubChem BioAssay (NCATS) come the findings set out here.

Inconclusive results are not listed. The source made the active and inactive calls. The call rests on the fitted dose curve; in most records, active means well fitted inhibition curve with a large enough effect; inconclusive means small, poorly fitted or top-dose-only effect; inactive means flat fitted curve, though single readings scatter.

What all share (assay): qHTS profiling for inhibitors of Plasmodium falciparum proliferation (AID 504749); further: nearly all actives have a fitted effect of over 60% in size
Common to all, as to details: P. falciparum in erythrocytes, SYBR Green DNA, 72 h; series mostly up to 28.7 µM
(In general: Quantitative high-throughput screening tests each substance at several concentrations.)

One test relates to CP238. In a few lines: (§1)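 P. falciparum-infected erythrocytes (0.3% parasitemia, 2.5% hematocrit) incubated with compound 72 h at 37 C, 5% CO2. Parasite DNA detected by SYBR Green after lysis, overnight at room temperature; normalised to 0.29 uM artemisinin and DMSO.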
In the next test the test system is CP250. In a few lines:
as §1

For another test, the system named is CP252. Put shortly: as §1
Another test has as its system CP256. In a few lines:
as §1

A further test deals with CP262. In a few lines: as §1
In a further test the test system is CP266. Put shortly: as §1
The test system of a further test is CP268. Put shortly: as §1
A further test concerns CP260. Put shortly: as §1
For another test, the system named is CP247. In a few lines: as §1
Another test concerns CP265. Put shortly: as §1
Potency means the concentration at half of the fitted maximal effect.

Regarding `CN1CCCC(n2nc(Cc3ccc(Cl)cc3)c3ccccc3c2=O)CC1` (stereo not drawn), the Potency result with CP238, in the test with CP250, with CP252, in the test with CP256, in the test on CP262 and in the test on CP266 was “inactive” in each case. The Potency result in the test on CP268 is “inactive”.

In the case of `CCn1cc(C(=O)O)c(=O)c2cc(F)c(N3CCN(C)CC3)cc21`, the Potency result in the test with CP238, in the test on CP262, with CP266 and in the test on CP268 was “inactive” in each case.

In the case of `CNCC[C@H](Oc1cccc2ccccc12)c1cccs1`, in the test with CP260, the Potency was 8.91 µM (active). The Potency result in the test with CP266 is “inactive”.

For `NC(=O)N1c2ccccc2CC(=O)c2ccccc21`, the Potency entry with CP238, in the test on CP247, with CP250, in the test with CP252, with CP256 and with CP260 was “inactive” throughout. The Potency entry with CP265, in the test with CP266 and in the test on CP268 was “inactive” throughout.

On to `CC(C)(C)C(=O)OCOP(=O)(COCCn1cnc2c(N)ncnc21)OCOC(=O)C(C)(C)C`, for which the Potency result in the test on CP247, in the test with CP262, with CP266 and in the test on CP268 was “inactive” throughout.

On to `C[C@@H](NCCCc1cccc(C(F)(F)F)c1)c1cccc2ccccc12`, for which the Potency in the test with CP238 was 11.2 µM (active); with CP247, 10 µM (active); with CP252 it was 8.91 µM (active); with CP260, 4.47 µM (active); in the test on CP265, 11.2 µM (active). For the same compound, in the test on CP262, the Potency result was “inactive”.

`CCC(C)(C)c1ccc(CC(C)CN2C[C@@H](C)O[C@@H](C)C2)cc1` (stereo partly drawn): the Potency result in the test with CP238, in the test with CP247, in the test on CP250, with CP252, in the test with CP256 and with CP262 was “inactive” throughout. Further, the Potency result in the test with CP265, in the test with CP266 and in the test on CP268 was “inactive” throughout.

Turning to `COc1cccc(N(C)C(=S)Oc2ccc3c(c2)CCCC3)n1`, the Potency result in the test on CP238, with CP247, with CP250, in the test on CP252, in the test on CP256 and in the test on CP262 was “inactive” each time. In addition, the Potency result in the test with CP265 and in the test on CP266 was “inactive” throughout.

Consider `CN(Cc1cc(Br)cc(Br)c1N)C1CCCCC1`, for which the Potency result with CP247, in the test with CP250, with CP252, in the test on CP256, with CP262 and in the test on CP265 was “inactive” throughout. Besides, the Potency result in the test on CP266 and in the test on CP268 was “inactive” each time.

For the compound `O=S(=O)(O)CCS`, the Potency entry with CP238, in the test on CP247, with CP250, with CP252, with CP256 and in the test on CP262 was “inactive” in each case. Moreover, the Potency entry in the test on CP265, in the test on CP266 and in the test on CP268 was “inactive” in each case.

With `Oc1c(Cl)cc(Cl)c2cccnc12`, the Potency in the test with CP247 is 8.91 µM (active); with CP250 it was 12.6 µM (active). Besides, the Potency entry in the test on CP266 is “inactive”.

On to `O=C(O)c1cn(C2CC2)c2cc(N3CCNCC3)c(F)cc2c1=O`, for which the Potency result in the test with CP247 was “inactive”.

As to `CC(C)Cn1cnc2c(N)nc3ccccc3c21`, the Potency entry with CP238, with CP247, in the test with CP250, with CP252, in the test on CP256 and in the test on CP262 was “inactive” in each case. Moreover, the Potency entry in the test on CP265, in the test with CP266 and with CP268 was “inactive” each time.

For the compound `CCCc1nc(C)c2c(=O)[nH]c(-c3cc(S(=O)(=O)N4CCN(CC)CC4)ccc3OCC)nn12`, the Potency result in the test with CP238, in the test on CP247, with CP250, in the test with CP252, in the test on CP256 and with CP262 was “inactive” in each case. The Potency entry in the test with CP265 and in the test on CP268 was “inactive” in each case.

As for `CNC1CCCN(c2c(F)cc3c(=O)c(C(=O)O)cn(C4CC4)c3c2OC)C1` (stereo not drawn), the Potency result in the test on CP238, in the test with CP250, in the test with CP252, in the test with CP256, with CP260 and with CP262 was “inactive” in each case. For the same compound, the Potency entry in the test with CP265 and in the test with CP268 was “inactive” each time.

Take `COc1cc([C@@H]2c3cc4c(cc3[C@H](O)[C@H]3COC(=O)[C@H]23)OCO4)cc(OC)c1OC`: the Potency in the test with CP247 is 10 µM (active); in the test with CP250, 8.91 µM (active); with CP256, 8.91 µM (active); with CP260, 2.82 µM (active); with CP265 it was 2.51 µM (active); in the test on CP268 it was 9.53 µM (active). For the same compound, in the test with CP262, the Potency result was “inactive”.

On to `N[C@@H](Cc1ccc(O)c(O)c1)C(=O)O`, for which the Potency result in the test on CP262, in the test on CP266 and in the test on CP268 was “inactive” each time.

`CCn1cc(C(=O)O)c(=O)c2cc(F)c(N3CCNCC3)nc21`: the Potency entry in the test on CP238, with CP247, with CP250, in the test on CP262, in the test on CP265 and in the test with CP268 was “inactive” throughout.

With `COc1cc2c(Nc3ccc(Br)cc3F)ncnc2cc1OCC1CCN(C)CC1`, the Potency in the test on CP238 is 6.31 µM (active); in the test on CP247, 1 µM (active); in the test with CP250 it was 1.41 µM (active); with CP252, 1.12 µM (active); with CP256, 3.16 µM (active); in the test on CP260 it was 3.55 µM (active). Besides, the results for the Potency in the test on CP265 and with CP268 were 3.98 µM (active) and 2.13 µM (active), respectively. In addition, the Potency entry in the test with CP266 is “inactive”.

Turning to `COc1c(N2CCNC(C)C2)c(F)cc2c(=O)c(C(=O)O)cn(C3CC3)c12` (stereo not drawn), the Potency result in the test with CP238, with CP247, in the test on CP252, with CP260, in the test with CP265 and in the test with CP266 was “inactive” each time. Moreover, in the test with CP268, the Potency entry is “inactive”.

In the case of `C1CCC(C(CC2CCCCN2)C2CCCCC2)CC1` (stereo not drawn), the Potency in the test on CP247 was 11.2 µM (active); with CP250, 12.6 µM (active); in the test with CP252 it was 11.2 µM (active); in the test on CP256, 10 µM (active); with CP260, 8.91 µM (active); in the test with CP266, 15.1 µM (active). In the test on CP268, the Potency is 12 µM (active). In the test with CP262, the Potency entry was “inactive”.

`O=c1oc2c(O)c(O)cc3c(=O)oc4c(O)c(O)cc1c4c23`: the Potency with CP260 was 1.41 µM (active). In addition, the Potency result in the test on CP265 was “inactive”.

Turning to `CCCCOc1ccc(CC(=O)NO)cc1`, the Potency with CP247 was 4.47 µM (active); in the test on CP250 it was 2.24 µM (active); in the test with CP252, 3.98 µM (active); with CP256, 1.41 µM (active); with CP260, 2.82 µM (active); with CP262 it was 2.56 µM (active).

With `COc1ccc(C(=O)CC(=O)c2ccc(C(C)(C)C)cc2)cc1`, the Potency result with CP238, with CP247, with CP250, in the test on CP252, in the test on CP256 and in the test with CP262 was “inactive” each time. The Potency result in the test with CP265, with CP266 and in the test with CP268 was “inactive” throughout.

For the compound `CC(N)C12CC3CC(CC(C3)C1)C2` (stereo not drawn), the Potency result in the test with CP250, in the test with CP252, in the test with CP256, in the test on CP262 and in the test on CP266 was “inactive” in each case.

For `CC1=CC(=O)c2ccccc2C1=O`, the Potency entry in the test on CP238, in the test with CP252, with CP256, in the test on CP262, with CP265 and in the test on CP266 was “inactive” each time. Moreover, in the test with CP268, the Potency result was “inactive”.

For the compound `CCOC(=O)c1ccc(C#Cc2ccc3c(c2)C(C)(C)CCS3)nc1`, the Potency result with CP238, with CP252, in the test with CP262 and with CP266 was “inactive” in each case.

For `CCn1cc(C(=O)O)c(=O)c2cc(F)c(N3CCNCC3)cc21`, the Potency entry in the test on CP238, in the test with CP247, with CP250, in the test on CP262 and in the test on CP265 was “inactive” throughout.
